# Experimental data as given in PubChem BioAssay AID1626 (SRMLSC, 2009).
# Out of some 220,000 compounds screened, about 2,000 (0.91%) were called active. Roughly 2% stayed inconclusive and do not appear here. The list is a sample of the results. Measured potencies and affinities stand elsewhere. A number with no mark means an inactive call. No stated cut-off is given here; in the data, inconclusive means inhibition above about 80% without an active follow-up result; inactive means below that; test concentration not stated here.
# Assay: M. tuberculosis H37Rv growth inhibitors, H37Rv strain (AID 1626);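 further: bacteria incubated seven days before Alamar blue readout; 0% = bacteria only wells and 100% = bacteria with antibiotic wells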
# Details: stronger effect = higher value, concentration not given here
row,SMILES,inhibition
1,COc1cc(CNC2CCCCCC2)cc(OC)c1,9.94%
2,Cc1nc(-c2ccc(Cl)cc2)sc1C(=O)NNC(=O)C(C)C,-5%
3,CCC1CCCCN1C(=O)COc1c(Br)cc(Br)c2cccnc12 (centres undefined),-13.3%
4,CCn1nc(C(=O)Nc2ccc(S(=O)(=O)Nc3ncccn3)cc2)c2ccccc2c1=O,1.39%
5,CCN(CC)S(=O)(=O)c1cc(NC(=O)COC(=O)CCc2nc3ccccc3s2)ccc1C,0.37%
6,CCOc1ccc(NC(=O)Cn2c(=O)n(CC3CCCO3)c(=O)c3ccccc32)cc1 (centres undefined),0.09%
7,COc1cccc2cc(C(N)=O)/c(=N/NC(=O)COc3ccc(Cl)cc3)oc12,1.32%
8,CC(C)c1ccc(NC(=O)COc2nnc(-c3cccs3)c(-c3cccs3)n2)cc1,3.94%
9,O=C(CSc1ccccn1)c1ccc(F)cc1,-5.01%
10,O=C(CSc1ccc(-c2ccccn2)nn1)c1ccc([N+](=O)[O-])cc1,9.1%
11,CCC(Sc1nc2ccccc2c(=O)[nH]1)C(=O)Nc1ccc(C(C)=O)cc1 (centres undefined),10.9%
12,CCOC(=O)C(NCc1ccccc1OC)(NC(C)=O)C(F)(F)F (centres undefined),-3.95%
13,COCCSc1nnc(NC(=O)c2ccc(OC)c([N+](=O)[O-])c2)s1,-5.62%
14,CCOC(=O)C(C)Sc1nnc(NC(=O)c2cccc([N+](=O)[O-])c2C)s1 (centres undefined),27%
15,O=C(NCc1cccs1)c1cccc(S(=O)(=O)N2CCCCC2)c1,-1.3%
16,O=[N+]([O-])c1cccc(N=NN(CCO)c2cccc([N+](=O)[O-])c2)c1,7.57%
17,Cc1ccc(NC(=O)c2cncc(Br)c2)c([N+](=O)[O-])c1,5.6%
18,OCCNc1nc(-c2ccccc2)nc2c1oc1ccccc12,1.56%
19,CCCNC(=O)NS(=O)(=O)c1ccc(Cl)cc1,-12.9%
20,CN(C)C(=O)c1nnsc1Sc1ccc(Cl)cc1,-1.74%
21,O=C(c1ccc(S(=O)(=O)c2ccc(Cl)cc2)cc1)N1CCOCC1,-6.61%
22,CNC(=O)c1nnsc1S(=O)c1ccc(Cl)cc1 (centres undefined),78.9%
23,O=C(Nc1ccccc1)c1nnsc1S(=O)(=O)c1ccc(Cl)cc1,2.07%
24,O=C(Nc1ccccc1)c1nnsc1S(=O)c1ccc(Cl)cc1 (centres undefined),47.2%

row,SMILES,inhibition
1,CCCNC(=O)c1nnsc1Sc1ccc(Cl)cc1,18.6%
2,N/C(=N\S(=O)(=O)c1ccc(Cl)cc1)N1CCOCC1,-5.14%
3,CNC(=O)CCC(=O)Nc1ccc(C)cc1,-1.09%
4,COc1ccc(C2C(C(=O)O)CCC(=O)N2c2ccc(C)cc2)cc1OC (centres undefined),-2.58%
5,C=C(C)Cn1c(SCCCO)nc2c1c(=O)[nH]c(=O)n2C,-7.43%
6,O=C(NC1CC1)C1=COCCO1,-8.37%
7,O=C(Nc1ccccc1N1CCOCC1)c1cc(F)cc(F)c1,-4.82%
8,N#Cc1cc(C(=O)c2cc(Cl)ccc2O)cn(-c2ccccc2)c1=O,-3.03%
9,Cc1ccc(C(=O)NNC(=O)Cn2nnc3ccccc32)cc1,-15.4%
10,CN1CCN(C(=O)c2cnn(-c3ccccc3)c2NC(=O)c2ccccc2)CC1,-6.4%
11,O=C(N/N=C/c1cccc([N+](=O)[O-])c1)c1cccs1,4.78%
12,COc1ccc(C(C)=O)cc1COC(=O)c1ccc(S(=O)(=O)N(C)C)cc1,-3.54%
13,O=C(Nc1ccn(Cc2c(F)c(F)cc(F)c2F)n1)c1cccc(Cn2cc([N+](=O)[O-])cn2)c1,2.31%
14,CC1=C(C(=O)N2CCOCC2)C(c2c(F)cccc2F)NC(=O)N1 (centres undefined),-2.62%
15,CCOC(=O)C1CCCN(S(=O)(=O)c2ccc(S(N)(=O)=O)cc2)C1 (centres undefined),-2.7%
16,O=C(c1cc(Cl)ccc1Cl)N1CCOCC1,-11%
17,Cc1nnsc1-c1c(C(=O)N2CCOCC2)c(C)nn1-c1ccc(Cl)cc1,3.63%
18,Cc1c(C(=O)Nc2cccc(S(=O)(=O)N3CCCC3)c2)oc2ccccc12,0.77%
19,CCC(CC)C(=O)Nc1cccc(C(=O)Nc2ccc3c(c2)OCO3)c1,0.36%
20,CC1CC(C)CN(C(=O)c2ccc3c(c2)N(Cc2ccccc2)CCS3)C1 (centres undefined),8.05%
21,CC1Cc2ccccc2N1C(=O)Cn1c(=O)cc(O)c2ccccc21 (centres undefined),-9.25%
22,O=C(CSc1nc2ccccc2[nH]1)Nc1nc(-c2cccc(Br)c2)cs1,9.78%
23,CCCCn1c(SCC(=O)Nc2nccs2)nc2ccccc2c1=O,-6.31%
24,CN(C)CCCn1c(SCC(=O)N2c3ccccc3Sc3ccccc32)nc2ccccc2c1=O,0.3%

row,SMILES,inhibition
1,COCCCn1c(SCC(=O)Nc2ccc(C)cc2)nc2ccccc2c1=O,-3.97%
2,CC(=O)c1nnn(-c2ccc([N+](=O)[O-])cc2)c1C,-0.32%
3,c1ccc2c(-c3cn4ccccc4n3)c[nH]c2c1,-5.8%
4,O=C1CC(=C2c3ccccc3-c3ccccc32)C(=O)N1CCCCN1CCN(c2ccccc2)CC1,8.38%
5,O=C1CC(=C(c2ccccc2)c2ccccc2)C(=O)N1CCCN1CCN(c2cccc(Cl)c2)CC1,12.8%
6,O=C1CC(=C(c2ccccc2)c2ccccc2)C(=O)N1CCN1CCN(c2cccc(Cl)c2)CC1,5.45%
7,Cc1ccccc1N1CCN(CCCN2C(=O)CC(=C(c3ccccc3)c3ccccc3)C2=O)CC1,0.08%
8,COc1cccc(C2C(C(=O)c3cccs3)=C(O)C(=O)N2CCN(C)C)c1OC (centres undefined),-9.59%
9,Cc1ccc(NP(=O)(Nc2ccc(C)cc2)Oc2ccccc2)cc1,5.95%
10,O=C(NCc1ccccc1Cl)C1CCCN(c2nc3ccsc3c(=O)s2)C1 (centres undefined),1.18%
11,NC(=O)c1nsc(C(=O)N(CC(=O)NCc2ccc3c(c2)OCO3)C2CCCC2)c1N,0.67%
12,C=CCNC(=O)/C(C#N)=C/c1c(C)nn(-c2ccc(Cl)cc2)c1Cl,4.6%
13,O=C(CC(Nc1ccccc1Cl)C(=O)OCC(=O)c1cccs1)c1ccccc1 (centres undefined),-5.28%
14,O=C(CC(Nc1cccc(Cl)c1Cl)C(=O)OCC(=O)c1cccs1)c1ccccc1 (centres undefined),-5.78%
15,CC(=O)NC(Cc1ccccc1)C(=O)OCC(=O)c1ccc(Br)cc1 (centres undefined),-1.27%
16,COc1ccccc1NC(CC(=O)c1ccccc1)C(=O)OCC(=O)c1ccc(F)cc1 (centres undefined),78.2%
17,Cc1ccc(C(=O)NCCCN2CCOCC2)cc1,3.65%
18,COc1ccc2c(c1)S/C(=C\C(=O)c1ccncc1)N2C,0.94%
19,COC(=O)c1ccc2c(c1)N(Cc1nc(-c3cccc(C)c3)oc1C)C(=O)C1CCCN21 (centres undefined),8.29%
20,O=C(/C=C/c1ccc(Cl)cc1Cl)c1nc2ccccc2[nH]1,0.46%
21,Cc1ccc(/C=C/C(=O)c2nc3ccccc3[nH]2)cc1,0.43%
22,C/C(=N/NC(=O)CNC(=O)c1cccnc1)c1ccco1,7.49%
23,COc1cccc(CNC(=O)C2CCN(S(=O)(=O)c3c(C)nn(C)c3C)CC2)c1,-0.47%
24,O=C(c1ccc2c3c(cccc13)CC2)C1CCCN(Cc2ccncc2)C1 (centres undefined),3.23%

row,SMILES,inhibition
1,O=C(c1ccc2c3c(cccc13)CC2)C1CCCN(Cc2ncc[nH]2)C1 (centres undefined),-5.62%
2,O=C(N/N=C1\CC2CC=CC12)c1ccc(Br)cc1 (centres undefined),-7.43%
3,Cc1ccc2cc(CN(CC3CCCO3)S(=O)(=O)c3ccc4c(c3)OCCO4)c(=O)[nH]c2c1C (centres undefined),9.1%
4,COC(=O)c1ccccc1N=Nc1c(N)n[nH]c1N,-10.6%
5,Nc1n[nH]c(N)c1N=Nc1cccc(F)c1,0.51%
6,Cc1ccc(-c2[nH]nc(N)c2N=Nc2cccc(Cl)c2C)cc1,0.18%
7,Nc1n[nH]c(N)c1N=Nc1ccc(Cl)cc1,1.65%
8,CCn1cc(C2=NC(C(C)C)CO2)c2ccccc21 (centres undefined),5.08%
9,CCOc1ccc(OCC)c(NC(=O)Nc2ccc3c(c2)N(C)C(=O)CS3)c1,1.8%
10,O=C(O)c1cc(NC(=O)C2CCCO2)cc(NC(=O)C2CCCO2)c1 (centres undefined),-1.59%
11,CC1(C)CC(=O)C(/C=N/n2c(C(F)(F)F)nc3ccccc3c2=O)=C(O)C1,13.1%
12,O=C(CSc1nnc(-c2ccccc2F)n1C1CCCCC1)N1CCCC1,-3.16%
13,OC(CN1CCN(c2ccccn2)CC1)Cn1c2ccccc2c2ccccc21 (centres undefined),34.8%
14,Cc1cc(C)c(OCC(O)CN2CCN(c3ccccn3)CC2)c(C)c1 (centres undefined),-4.16%
15,OC(COC(c1ccccc1)c1ccccc1)CN1CCN(c2ccccn2)CC1 (centres undefined),3.57%
16,OC(COCc1ccc(Cl)cc1)CN1CCN(c2ccccn2)CC1 (centres undefined),6.32%
17,CC(C)C1=C2CCCCC2NC(=O)N1 (centres undefined),-3.19%
18,O=C(CN1CCSC1=NCc1ccccc1)c1ccccc1,0.24%
19,N#Cc1ccc(-c2ccccc2)nc1SCC(=O)c1cccc(Cl)c1,12.6%
20,Cc1nc(SCC(=O)c2cc3ccccc3oc2=O)c(C#N)c(C)c1C(=O)Nc1ccccc1,1.89%
21,Cc1nc(SCC(=O)OCc2ccccc2)c(C#N)c(-c2ccccc2)c1C(=O)Nc1ccccc1,1.59%
22,Cc1ccc(C(=O)CSc2nc(-c3ccccc3)ccc2C#N)cc1,4.37%
